# Assay results: the supplement of paper PMC10849652
# About 8,800 targets were measured; listed, in parts, are those with a hit and a random draw of the rest. About 0.5% of all pairs of compound and target were hits. A number with no mark means an inactive call.
# Experiments:
# Test in all cases: log2 fold change, soluble protein after heating vs DMSO (PISA); higher = thermal stabilisation; K562 lysate, 10 uM; active = over 0.2 and 3.5 SD of the protein, either way, in both replicates (recomputed)
# nilotinib = compound: Cc1cn(-c2cc(NC(=O)c3ccc(C)c(Nc4nccc(-c5cccnc5)n4)c3)cc(C(F)(F)F)c2)cn1 [nilotinib]
# In short: (§1)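 Soluble protein was defined as the supernatant remaining after 21,000xg for 90 min, following pooling of heated aliquots and adjustment to 0.5% NP-40 at 4°C. Before that, crude K562 extract at 1 mg/mL protein in PBS pH 7.4 with 1 mM MgCl2 was treated with 10 μM compound for 30 min and heated for 3 min across 48°C-58°C. Quantification used TMTpro 16plex LC-MS/MS with channel sums equalised, and values are log-two fold changes in thermal stability relative to solvent controls from duplicates.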
# [1] = compound: Cc1nc(Nc2n[nH]c3c2CN(C(=O)N[C@H](CN(C)C)c2ccccc2)C3(C)C)c2sccc2n1
# In short: as §1
# dasatinib = compound: Cc1nc(Nc2ncc(C(=O)Nc3c(C)cccc3Cl)s2)cc(N2CCN(CCO)CC2)n1 [dasatinib]
# In short: as §1
# [2] = compound: Cc1ncc(-c2ccnc(Nc3ccc(S(C)(=O)=O)cc3)n2)n1C(C)C
# In short: as §1
# [3] = compound: Cn1cc(-c2ccc3c(c2)CCN3C(=O)Cc2cccc(C(F)(F)F)c2)c2c(N)ncnc21
# In short: as §1
# quisinostat = compound: Cn1cc(CNCC2CCN(c3ncc(C(=O)NO)cn3)CC2)c2ccccc21 [quisinostat]
# In short: as §1
# tipifarnib = compound: Cn1cncc1[C@@](N)(c1ccc(Cl)cc1)c1ccc2c(c1)c(-c1cccc(Cl)c1)cc(=O)n2C [tipifarnib]
# In short: as §1
# [4] = compound: NC(=O)Nc1cc(-c2cccc(F)c2)sc1C(=O)N[C@H]1CCCNC1
# In short: as §1
# [5] = compound: NC(=O)c1cnc(N[C@@H]2CCCC[C@@H]2N)nc1Nc1cccc(-n2nccn2)c1
# In short: as §1
# [6] = compound: NC1(c2ccc(-c3nc4ccn5c(=O)[nH]nc5c4cc3-c3ccccc3)cc2)CCC1
# In short: as §1
# Sequence of UniProt Q9Y223 (Q9Y223 whole entry, looked up): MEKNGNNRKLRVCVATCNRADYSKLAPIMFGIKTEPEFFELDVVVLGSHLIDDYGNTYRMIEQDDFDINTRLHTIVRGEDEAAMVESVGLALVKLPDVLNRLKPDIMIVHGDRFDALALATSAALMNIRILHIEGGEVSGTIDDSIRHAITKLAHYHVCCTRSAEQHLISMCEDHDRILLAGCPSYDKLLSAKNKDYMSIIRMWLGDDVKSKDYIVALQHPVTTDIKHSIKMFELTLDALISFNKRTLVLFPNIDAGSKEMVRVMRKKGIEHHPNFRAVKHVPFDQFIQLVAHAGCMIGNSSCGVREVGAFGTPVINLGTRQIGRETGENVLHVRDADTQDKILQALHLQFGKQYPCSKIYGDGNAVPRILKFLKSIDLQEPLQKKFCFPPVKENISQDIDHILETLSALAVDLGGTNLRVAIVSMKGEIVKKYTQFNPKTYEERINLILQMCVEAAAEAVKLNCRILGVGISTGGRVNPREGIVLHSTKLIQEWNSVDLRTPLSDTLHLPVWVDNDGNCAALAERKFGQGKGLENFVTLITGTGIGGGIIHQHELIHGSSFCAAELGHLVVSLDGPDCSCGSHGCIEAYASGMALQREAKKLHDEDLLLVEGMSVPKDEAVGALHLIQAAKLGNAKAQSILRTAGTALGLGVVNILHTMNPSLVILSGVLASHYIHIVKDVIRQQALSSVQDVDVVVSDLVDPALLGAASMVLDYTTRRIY
# Sequence of UniProt Q9BQQ3 (Q9BQQ3 whole entry, looked up): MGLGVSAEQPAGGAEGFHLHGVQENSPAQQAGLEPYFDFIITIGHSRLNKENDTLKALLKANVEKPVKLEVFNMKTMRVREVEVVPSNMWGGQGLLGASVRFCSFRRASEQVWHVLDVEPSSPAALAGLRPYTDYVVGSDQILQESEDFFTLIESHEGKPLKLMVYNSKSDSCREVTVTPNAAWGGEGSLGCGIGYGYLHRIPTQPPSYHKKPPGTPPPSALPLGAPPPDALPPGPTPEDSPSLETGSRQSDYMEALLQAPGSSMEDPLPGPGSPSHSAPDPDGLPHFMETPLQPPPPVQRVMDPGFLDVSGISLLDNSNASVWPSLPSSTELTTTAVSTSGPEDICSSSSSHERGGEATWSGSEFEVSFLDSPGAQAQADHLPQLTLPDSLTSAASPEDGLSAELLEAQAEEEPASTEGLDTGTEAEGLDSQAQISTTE
# Sequence of UniProt Q9BX10 (Q9BX10 whole entry, looked up): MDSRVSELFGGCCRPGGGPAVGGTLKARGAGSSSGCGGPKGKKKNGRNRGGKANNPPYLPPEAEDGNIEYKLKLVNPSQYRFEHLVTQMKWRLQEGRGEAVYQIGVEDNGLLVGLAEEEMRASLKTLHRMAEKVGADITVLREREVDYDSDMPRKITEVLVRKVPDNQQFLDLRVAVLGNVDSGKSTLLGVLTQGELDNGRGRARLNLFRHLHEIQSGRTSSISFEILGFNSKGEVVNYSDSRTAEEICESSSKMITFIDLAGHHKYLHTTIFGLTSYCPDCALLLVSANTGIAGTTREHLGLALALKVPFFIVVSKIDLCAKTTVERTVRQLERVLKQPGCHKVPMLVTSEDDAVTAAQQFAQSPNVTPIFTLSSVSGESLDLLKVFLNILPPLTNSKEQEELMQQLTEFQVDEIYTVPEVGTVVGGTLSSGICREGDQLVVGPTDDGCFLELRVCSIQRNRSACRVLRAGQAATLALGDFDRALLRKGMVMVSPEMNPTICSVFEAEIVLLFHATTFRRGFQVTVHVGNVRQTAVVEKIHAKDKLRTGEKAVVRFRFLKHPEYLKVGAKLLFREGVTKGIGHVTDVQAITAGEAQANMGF
# Sequence of UniProt Q9Y5Q9 (Q9Y5Q9 whole entry, looked up): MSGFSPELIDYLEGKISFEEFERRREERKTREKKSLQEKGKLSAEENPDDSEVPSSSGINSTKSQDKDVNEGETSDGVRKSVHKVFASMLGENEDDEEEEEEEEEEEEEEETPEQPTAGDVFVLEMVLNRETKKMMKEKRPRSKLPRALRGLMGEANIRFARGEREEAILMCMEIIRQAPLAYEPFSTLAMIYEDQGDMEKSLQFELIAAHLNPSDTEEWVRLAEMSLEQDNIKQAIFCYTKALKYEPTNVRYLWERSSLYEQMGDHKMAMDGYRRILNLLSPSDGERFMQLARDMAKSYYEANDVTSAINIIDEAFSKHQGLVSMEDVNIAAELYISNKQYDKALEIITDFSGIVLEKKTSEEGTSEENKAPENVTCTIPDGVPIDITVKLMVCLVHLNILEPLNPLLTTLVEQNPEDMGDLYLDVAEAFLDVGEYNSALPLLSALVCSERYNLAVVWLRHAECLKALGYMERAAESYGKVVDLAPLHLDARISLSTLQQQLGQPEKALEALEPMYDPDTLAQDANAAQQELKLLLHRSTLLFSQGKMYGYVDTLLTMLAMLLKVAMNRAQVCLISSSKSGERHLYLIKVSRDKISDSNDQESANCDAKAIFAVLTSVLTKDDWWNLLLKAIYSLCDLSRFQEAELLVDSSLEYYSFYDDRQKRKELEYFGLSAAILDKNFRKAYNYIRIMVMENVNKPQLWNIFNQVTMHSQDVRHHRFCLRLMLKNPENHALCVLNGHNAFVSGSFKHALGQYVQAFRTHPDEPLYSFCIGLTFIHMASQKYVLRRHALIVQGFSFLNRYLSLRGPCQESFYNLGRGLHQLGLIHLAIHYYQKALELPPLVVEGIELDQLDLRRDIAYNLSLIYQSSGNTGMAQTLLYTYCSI
# Sequence of UniProt Q99871 (Q99871 whole entry, looked up): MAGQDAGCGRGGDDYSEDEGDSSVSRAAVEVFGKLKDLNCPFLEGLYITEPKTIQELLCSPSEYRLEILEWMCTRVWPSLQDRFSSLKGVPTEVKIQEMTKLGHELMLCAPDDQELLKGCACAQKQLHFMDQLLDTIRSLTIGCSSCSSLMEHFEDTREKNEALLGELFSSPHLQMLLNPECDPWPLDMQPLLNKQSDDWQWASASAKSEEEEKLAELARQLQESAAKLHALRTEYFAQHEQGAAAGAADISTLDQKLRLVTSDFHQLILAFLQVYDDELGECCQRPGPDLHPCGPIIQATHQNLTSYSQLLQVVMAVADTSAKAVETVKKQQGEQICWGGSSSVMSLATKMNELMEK
# Sequence of UniProt P20839 (P20839 whole entry, looked up): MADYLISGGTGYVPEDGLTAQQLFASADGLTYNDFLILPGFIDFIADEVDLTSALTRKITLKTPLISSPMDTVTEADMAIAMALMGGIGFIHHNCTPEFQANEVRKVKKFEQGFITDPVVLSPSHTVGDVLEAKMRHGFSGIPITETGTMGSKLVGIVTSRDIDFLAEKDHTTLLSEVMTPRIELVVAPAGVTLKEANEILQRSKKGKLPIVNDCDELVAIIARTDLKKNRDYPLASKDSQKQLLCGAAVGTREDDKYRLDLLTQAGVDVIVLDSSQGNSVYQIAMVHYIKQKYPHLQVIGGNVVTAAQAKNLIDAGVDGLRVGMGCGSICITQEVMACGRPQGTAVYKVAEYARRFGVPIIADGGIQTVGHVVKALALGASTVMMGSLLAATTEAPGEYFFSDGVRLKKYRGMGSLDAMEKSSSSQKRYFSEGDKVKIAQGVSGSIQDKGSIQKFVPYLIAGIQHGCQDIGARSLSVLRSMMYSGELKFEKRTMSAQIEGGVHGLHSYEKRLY
# Sequence of UniProt Q13322 (Q13322 whole entry, looked up): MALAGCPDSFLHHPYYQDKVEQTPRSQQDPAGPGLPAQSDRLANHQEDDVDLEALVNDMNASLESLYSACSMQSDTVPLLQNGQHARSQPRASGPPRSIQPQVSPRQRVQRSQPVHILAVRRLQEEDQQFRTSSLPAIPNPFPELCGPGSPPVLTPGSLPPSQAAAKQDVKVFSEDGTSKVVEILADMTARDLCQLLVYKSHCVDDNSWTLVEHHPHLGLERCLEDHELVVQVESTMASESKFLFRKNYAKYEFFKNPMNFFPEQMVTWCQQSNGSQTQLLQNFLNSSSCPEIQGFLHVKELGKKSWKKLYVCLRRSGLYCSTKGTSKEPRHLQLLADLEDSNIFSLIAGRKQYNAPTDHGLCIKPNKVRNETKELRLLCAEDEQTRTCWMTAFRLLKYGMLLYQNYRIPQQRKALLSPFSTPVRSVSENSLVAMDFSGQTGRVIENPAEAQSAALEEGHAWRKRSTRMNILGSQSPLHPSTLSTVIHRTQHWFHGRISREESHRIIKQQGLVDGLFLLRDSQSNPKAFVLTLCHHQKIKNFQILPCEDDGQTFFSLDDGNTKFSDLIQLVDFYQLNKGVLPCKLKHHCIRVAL
# Sequence of UniProt P25098 (P25098 whole entry, looked up): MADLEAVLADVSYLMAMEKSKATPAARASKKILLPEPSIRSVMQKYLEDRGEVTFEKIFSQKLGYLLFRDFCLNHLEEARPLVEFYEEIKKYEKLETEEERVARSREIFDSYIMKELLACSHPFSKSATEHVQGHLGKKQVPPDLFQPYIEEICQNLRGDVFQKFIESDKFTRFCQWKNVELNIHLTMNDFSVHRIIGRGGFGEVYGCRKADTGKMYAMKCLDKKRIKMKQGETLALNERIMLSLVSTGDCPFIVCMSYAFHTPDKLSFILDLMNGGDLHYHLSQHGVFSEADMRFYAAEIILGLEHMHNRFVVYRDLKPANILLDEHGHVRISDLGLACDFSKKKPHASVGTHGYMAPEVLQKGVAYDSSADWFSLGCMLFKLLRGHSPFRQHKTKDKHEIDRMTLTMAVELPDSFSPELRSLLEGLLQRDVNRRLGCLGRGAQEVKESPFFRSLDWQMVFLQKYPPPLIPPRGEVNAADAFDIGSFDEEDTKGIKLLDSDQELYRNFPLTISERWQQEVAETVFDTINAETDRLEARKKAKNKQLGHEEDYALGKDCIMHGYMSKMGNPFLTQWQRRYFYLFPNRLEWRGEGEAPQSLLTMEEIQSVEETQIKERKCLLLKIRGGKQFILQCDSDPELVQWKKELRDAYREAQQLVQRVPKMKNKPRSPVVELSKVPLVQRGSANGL
Target,log2 fold change (nilotinib),log2 fold change [1],log2 fold change (dasatinib),log2 fold change [2],log2 fold change [3],log2 fold change (quisinostat),log2 fold change (tipifarnib),log2 fold change [4],log2 fold change [5],log2 fold change [6]
GRK2 (UniProt P25098),0.001,0.393 (active),-0.058,0.01,0,0.034,-0.001,0.397 (active),0.043,-0.027
KCTD20 (UniProt Q7Z5Y7),0.054,-0.021,-0.096,0.074,0.039,-0.138,-0.028,0.109,0.089,-0.007
GORASP1 (UniProt Q9BQQ3),0.011,-0.02,-0.019,0.034,0.048,0.034,-0.006,-0.071,0.177,-0.11
GOLPH3L (UniProt Q9H4A5),-0.045,0.033,0,-0.006,0.01,-0.026,0.018,0.094,0.013,-0.039
GSK3A (UniProt P49840),0.026,0.425,0.021,0.562 (active),0.048,-0.009,-0.008,-0.024,0.099,-0.006
GTPBP2 (UniProt Q9BX10),0.016,-0.009,-0.023,-0.014,0.005,-0.136,-0.079,0.042,0.04,0.046
GTF3C3 (UniProt Q9Y5Q9),0.035,0.052,0.008,-0.026,0.009,-0.134,-0.057,0.031,0.009,-0.084
GNE isoform 2 (UniProt Q9Y223),-0.013,-0.003,0.003,-0.081,0.025,-0.042,0.008,0.061,-0.008,-0.006
HAUS7 isoform 2 (UniProt Q99871),0.021,0.007,0.015,0.055,-0.026,-0.037,-0.011,0.063,0.024,-0.047
IMPDH1 isoform 6 (UniProt P20839),0.008,-0.034,-0.033,0.015,-0.006,-0.121,-0.017,-0.007,-0.008,-0.012
IRAK1 (UniProt P51617),-0.036,0.011,0.051,0.112,0.131,-0.145,0.016,0.373 (active),0.005,-0.005
GOLGA6B (UniProt A6NDN3),0.039,-0.102,0.009,-0.075,0.161,-0.355,0.051,0.106,-0.008,-0.082
GRB10 (UniProt Q13322),0.053,-0.028,-0.003,0.026,0.04,-0.065,-0.058,0.008,-0.056,0.008
HERC2 (UniProt O95714),-0.077,0.017,0.032,-0.034,0.118,-0.061,0.007,0.028,-0.047,0.085
